Caspase-1 inhib = caspase-1 (human) inhibition, allosteric or competitive | P29466 | Caspase-1 enzyme, Ac-WEHD-AFC fluorogenic rate | Potency, µM (series often up to 57.5 µM), for the others: top-dose activity change, negative = inhibition, usual class: inhibitors | hit rate 0.03% among 75,000 | AID 900;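 also: plate controls were vehicle for no effect and no substrate for full effect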
Casp7 inh = allosteric or competitive inhibitors of human caspase-7; hit rate 0.02% among 75,000; Potency, µM (highest dose often 57.5 µM), without a hit: at the highest dose activity change, negative = inhibition, actives largely listed as inhibitors; recombinant caspase-7, Ac-DEVD-AFC fluorescence rate; P55210; active = well fitted inhibition curve with a large enough effect in the main read-out, with a control signal flat, not every such curve was filed as active; inconclusive = small, poorly fitted or top-dose-only effect, or a change in a side signal; also: % of control where 0% means no effect
Tau filament bind = binds recombinant human tau filaments; Potency, µM (series often up to 57.1 µM), inactives show top-dose activity change, negative = inhibition; AID 596; P10636; hit rate 2% among 71,000; recombinant tau filaments, thioflavin S fluorescence, 15 h; filaments grown with octadecylsulfate alongside compound;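 also: % is scaled to controls: 0 for no effect and ±100 for the full control effect; actives lower thioflavin S fluorescence by blocking filaments or displacing dye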
Target sequence (P10636 whole entry, looked up): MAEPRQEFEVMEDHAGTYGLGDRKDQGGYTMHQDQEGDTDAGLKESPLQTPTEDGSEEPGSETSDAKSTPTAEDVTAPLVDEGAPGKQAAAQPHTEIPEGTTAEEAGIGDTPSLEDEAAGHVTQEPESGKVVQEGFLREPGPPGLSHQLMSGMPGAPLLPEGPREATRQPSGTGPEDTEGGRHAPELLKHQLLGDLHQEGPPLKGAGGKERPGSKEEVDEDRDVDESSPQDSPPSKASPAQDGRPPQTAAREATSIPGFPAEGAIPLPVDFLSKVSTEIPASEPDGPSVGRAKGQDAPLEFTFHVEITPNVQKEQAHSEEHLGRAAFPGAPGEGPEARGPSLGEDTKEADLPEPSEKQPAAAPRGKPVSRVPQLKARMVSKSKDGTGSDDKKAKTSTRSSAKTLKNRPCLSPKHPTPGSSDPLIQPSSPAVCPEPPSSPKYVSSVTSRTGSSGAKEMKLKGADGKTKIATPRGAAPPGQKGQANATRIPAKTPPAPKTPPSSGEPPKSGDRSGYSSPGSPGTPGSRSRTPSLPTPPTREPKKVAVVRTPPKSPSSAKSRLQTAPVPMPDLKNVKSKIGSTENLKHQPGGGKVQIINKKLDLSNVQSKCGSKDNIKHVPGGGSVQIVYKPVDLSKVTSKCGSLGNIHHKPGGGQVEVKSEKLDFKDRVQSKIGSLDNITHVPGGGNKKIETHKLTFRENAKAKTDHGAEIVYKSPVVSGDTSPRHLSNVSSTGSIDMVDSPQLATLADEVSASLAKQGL
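ThS-based fibril read: tau 1 uM final, inducer ODS 30 uM final, 37 C for 15 h, ex 450/em 510 nm.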
ALOX15 inhib = inhibitors of human 15-lipoxygenase (ALOX15); AID 887; P16050; hit rate 1.4% among 74,000; purified 15hLO-1, xylenol orange hydroperoxide absorbance; Potency, µM (top dose mostly 57.1 µM), for the others: at the highest dose activity change, negative = inhibition, actives largely listed as inhibitors; also: % is scaled to controls: 0 for no effect and ±100 for the full control effect; nearly all actives have a fitted effect of over 55% in size
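Hydroperoxide formed from arachidonic acid (50 uM) by purified human 15hLO-1 (40 nM) oxidizes ferrous iron, and the ferric-xylenol orange complex is read at 573 versus 405 nm. Compounds were preincubated 15 min; reaction ran 6 min at room temperature.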
Pol III holo inh = DNA polymerase III holoenzyme inhibition; reconstituted DNA polymerase III holoenzyme replication, biochemical; Potency, µM (highest dose often 57.1 µM), for inactives: at the highest dose activity change, negative = inhibition; hit rate 0.25% among 71,000; AID 603; also: % is scaled to controls: 0 for no effect and ±100 for the full control effect
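Reconstituted *E. coli* holoenzyme (0.35 nM Pol III, 1 nM beta, 154 nM SSB, 2 nM primase) was preincubated with compound for 15 min at RT. Synthesis on 1.4 nM ssM13Gori ran 35 min, then was stopped with PicoGreen/EDTA and read as dsDNA fluorescence.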
An asterisk follows results filed as active; i = inactive; u = inconclusive; x = no result shown; [ ] = another dose, or the depositor's remark. In the library only some 3.2% were active in any assay of this set; here they are far more common. Unless noted, calls follow the shape of the dose curve; as a rule, active = well fitted curve in the direction sought with a large enough effect; inconclusive = small, poorly fitted or top-dose-only effect, or another doubt; inactive = no such curve, though single readings can be large; an effect the other way counts as inactive or inconclusive. Potency is read from the fitted curve at half-maximal effect.

SMILES | Caspase-1 inhib | Casp7 inh | Tau filament bind | ALOX15 inhib | Pol III holo inh
C[N+](C)(C)[C@H](Cc1c[nH]c(=S)[nH]1)C(=O)O | -1%[11.5 µM] | -1%[11.5 µM] | 0%[11.4 µM] | 16%[11.4 µM] | -9%[11.4 µM]
O=C(O)CCCc1ccc2ccc3ccccc3c2c1 | -1%[11.5 µM] | 1%[11.5 µM] | -6%[11.4 µM] | 0%[11.4 µM] | -12%[11.4 µM]
Cc1ccc(Nc2nc(N)nc(CN3CCN(c4ccccc4)CC3)n2)cc1Cl | -3% | -4% | 16µM* | -19% | -10%
COC(=O)c1ccc(C(NC(=O)OCc2ccccc2)/C(=C/[C@@H](C)C(=O)Nc2ccc(OC)cc2)c2cccnc2)cc1 (stereo partly specified) | -4% | -4% | 8% | 2% | 6%
CC(=O)N1CCN(c2ccc(NCc3ccccc3)cc2)CC1 | -3% | 0% | 16µM* | 7.9µM* | -3%
O=c1[nH]c(=O)n([C@H]2C[C@H](O)[C@H](CO)O2)cc1/C=C\Br | -2% | 2% | 4% | 6% | -4%
O=C(NCCN1CCCCC1)c1ccc(Cc2nc3ccccc3[nH]2)cc1 | -2% | 0% | x | 4% | x
CCN1CCCC1CNC(=O)CSc1cc(=O)n(C)c2cc(Cl)ccc12 (stereo unspecified) | 0% | 6% | 40% | 12% | -3%
COc1ccc(N2CCN(Cc3nc(N)nc(Nc4ccc(C)c(Cl)c4)n3)CC2)cc1 | -2% | -4% | 8% | -21% | 7%
N#Cc1c(-n2cccc2/C=N/O)sc2c1CCCC2 | -4% | -3% | -8% | -8% | -1%
O=C1c2ccccc2C(=O)c2c(O)c(O)cc(O)c21 | -2% | -24% | x | 5µM* | x
CC/C=C1/OC(=O)c2ccccc21 | -3% | -2% | 5% | -6% | 0%
COC(=O)C1=C(C)NC(C)=C(C(=O)OCCN(C)Cc2ccccc2)[C@@H]1c1cccc([N+](=O)[O-])c1 | 0% | -1% | 32µM* | -13% | -3%
N=C1Sc2ccccc2C2=NCCCN12 | 1% | 0% | -7% | u | -6%
CCOC(=O)c1cnc2c(C)cccc2c1NCc1ccco1 | -5% | -1% | 22% | -1% | -11%
CCc1cc2c(nc1CC)CCN(CC/C(C)=N/OC[C@@H](O)COCc1ccco1)C2 | 2%[11.5 µM] | 3%[11.5 µM] | x | -1%[11.4 µM] | x
O=S(=O)(O)c1ccc2c(N=Nc3cccc4ccccc34)c(O)c(S(=O)(=O)O)cc2c1 | 0%[11.5 µM] | -9%[11.5 µM] | -11%[11.4 µM] | -2%[11.4 µM] | -9%[11.4 µM]
CCOc1ccc(NCc2nnc(SCC(=O)Nc3cc(C)on3)n2-c2ccc(OC)cc2)cc1 | -5% | -2% | 16µM* | -11% | -6%
COc1cc(-c2ccc(N=Nc3ccc4c(S(=O)(=O)O)cc(S(=O)(=O)O)c(N)c4c3O)c(OC)c2)ccc1N=Nc1ccc2c(S(=O)(=O)O)cc(S(=O)(=O)O)c(N)c2c1O | -4% | -11% | 13µM* | u | 2.5µM*
COc1ccccc1N=c1oc2c(OC)cccc2cc1C(=O)NCc1ccco1 | -3% | 0% | 2.5µM* | -2% | 0%
CCN1C(=O)[C@H]2[C@H]3[C@H](O)[C@H](O)C/C(=N/OC[C@@H](O)COCc4ccco4)[C@@H]3CC[C@@H]2C1=O | -2%[11.5 µM] | 1%[11.5 µM] | x | 18%[11.4 µM] | x
CC(=O)C(Sc1nn(C)c(=S)s1)C(=O)Nc1ccccc1 (stereo unspecified) | 1% | 0% | 9% | 7.9µM* | -2%
Cc1noc(C)c1-c1cc(N2CCNCC2)ncn1 | 2% | -3% | 2% | -4% | -3%
Cc1ccc(NS(=O)(=O)c2ccc(NC(=O)c3ccc(Br)o3)cc2)c(C)c1 | 0% | 1% | 40% | 16µM* | 0%
CC(=O)OC[C@@H]1O[C@H](CCO/N=C(\C)CCN2CCc3nc(-c4ccccc4)c(-c4ccccc4)cc3C2)C=C[C@@H]1OC(C)=O | 7%[11.5 µM] | 2%[11.5 µM] | x | -1%[11.4 µM] | x
SMILES | Caspase-1 inhib | Casp7 inh | Tau filament bind | ALOX15 inhib | Pol III holo inh
CCCCCCCCCCCCCCCCCC(=O)NC[C@@H](COP(=O)([O-])OCC[N+](C)(C)C)OCC | 1% | 1% | 423% | 45% | 31%
N#C/C(C(=O)c1ccccc1)=C1/SC=C(N)N1c1ccccc1 | -9% | -8% | -4% | 16µM* | 33%
O=C(Nc1ccc2c(c1)OCO2)c1cc2ncc(Br)cn2n1 | -2% | 1% | 25µM* | -22% | -10%
COc1cc2[nH]c(=S)n(CC3CCCO3)c(=O)c2cc1OC (stereo unspecified) | 0% | 1% | -5% | -4% | -4%
CCCCCCNC(=O)Nc1ccc(S(=O)(=O)Nc2ccc(CCNC[C@H](O)COc3ccc(O)cc3)cc2)cc1 | 0% | -4% | x | 7.9µM* | x
CC[C@@H](Nc1ncnc2nc[nH]c12)C(=O)O | -2%[11.5 µM] | -1%[11.5 µM] | 6%[11.4 µM] | -2%[11.4 µM] | -2%[11.4 µM]
CCCCCCCCC/C=C/CC1CC(=O)OC1=O (stereo unspecified) | -1% | -2% | 11% | -1% | -11%
CCCCCSc1nnc2c(n1)OC(C)N(C(C)=O)c1ccccc1-2 (stereo unspecified) | u | u | 25µM* | u | -4%
Cc1ccc(N(CC(=O)Nc2cccc(C)c2)S(=O)(=O)c2cccc3nonc23)cc1 | -8% | 0% | 16µM* | u | 0%
Nc1cc(CN2C(=O)c3ccccc3C2=O)cc(Cl)c1O | 3% | -1% | -13% | 10µM* | -5%
CC(C)[C@@H]1OC(=O)C=CC=CC=CC=CC=CC[C@@H](O)[C@H](C)[C@@H](O)C[C@H](O)C[C@H](O)C[C@H](O)C[C@H](O)C[C@H](O)C[C@H](O)C=C[C@@H]1C | x | x | 16%[11.4 µM] | x | -11%[11.4 µM]
COc1ccccc1CCn1c(=O)c(-c2cccc(Cl)c2)nc2cncnc21 | -5% | -10% | 13µM* | -23% | 16%
COc1ccc(-c2c3c(=O)n(C)c(=O)n(C)c3cn2C2CCCCC2)cc1 | -1% | -1% | 10% | 25µM* | -9%
CCOC(=O)OCC1OC(c2ccccc2)C=CC1OC(=O)OCC (stereo unspecified) | -2%[11.5 µM] | 1%[11.5 µM] | x | 7%[11.4 µM] | x
CCCCCCCCCCCCCCC/C=C\[C@H](O)[C@@H](NC(=O)CCCCCCCCCCCCC)OC (tested in a mixture with another compound) | 5% | 2% | 4% | -28% | -5%
CC(=O)N(c1ccc2oc(=O)sc2c1)S(=O)(=O)c1ccccc1 | 3% | 0% | 5% | 16µM* | 0%
CC(=O)OC[C@@H]1O[C@@H](O/N=C2/C[C@@H](O)[C@@H](O)[C@@H]3[C@@H]4C(=O)N(C(C)(C)C)C(=O)[C@H]4CC[C@H]23)[C@H](OC(C)=O)[C@H](OC(C)=O)[C@@H]1OC(C)=O | -3%[11.5 µM] | 3%[11.5 µM] | x | 3%[11.4 µM] | x
C[C@@H](N=C(N)N)C(=O)O | 2%[11.5 µM] | 1%[11.5 µM] | -15%[11.4 µM] | 4%[11.4 µM] | -6%[11.4 µM]
N#Cc1c(/N=C/c2ccco2)sc2c1CCC2 | 2% | -2% | 16µM* | -8% | -10%
Cc1cccc2cc3c(nc12)SC(=NCC1CCCO1)N(Cc1ccco1)C3 (stereo unspecified) | -13% | -19% | u | 10µM* | -22%
O=c1c(-c2cccs2)nc2cnc(N3CCNCC3)nc2n1Cc1cccs1 | x | u | i | -27% | 7.9µM*
O=C(O)c1nc(-c2ccccc2)[nH]c1C(=O)O | u | 0%[11.5 µM] | -10%[11.4 µM] | -4%[11.4 µM] | -6%[11.4 µM]

Screens (PubChem BioAssay)
